Screen size: about 52,000 compounds; about 4,300 (8.3%) were called active. Only a selection was taken, and actives are over-represented in it overall. Values without a mark were called inactive. Cut-off read from the data, not from the text of the source: active = survival mostly below about 52% (no sharp cut-off); inactive = mostly above about 56%.
Each compound was assayed on DeltatarO mutant (assay: S. aureus survival, RN4220 and DeltatarO strains – OD600, teichoic acid synthesis inhibitors, primary screen (AID 463173)). Conditions: S. aureus RN4220 wild type/DeltatarO growth, OD600, 18 h, hits give low values, screened at 18.75 µg/mL (by protocol).

| SMILES | survival |
| --- | --- |
| COc1ccc(NC(=O)c2cc3c(-c4ccccc4F)nn(C)c3s2)c(OC)c1 | 44% (active) |
| COc1ccccc1Nc1c2c(nc3ccc(NC(=O)c4ccccc4F)cc13)CCCC2 | 82% |
| CCc1cccc(C)c1NC(=O)CN1CCN(Cc2ccccc2Cl)S1(=O)=O | 126% |
| CCCCN(Cc1ccccc1)S(=O)(=O)c1ccc2c(c1)CC(C)N2C(=O)CC (centres undefined) | 99% |
| CCOC(=O)c1cc(NC(=O)c2ccc(F)cc2)c(=O)n2c1oc1ccccc12 | 54% |
| Cc1cccc(NC(=O)Cn2c(=O)c3cccn3c3ccccc32)c1C | 43% (active) |
| CCc1ccc2[nH]c(=O)c(C(c3nnnn3C3CCCC3)N(Cc3ccccc3)Cc3ccco3)cc2c1 (centres undefined) | 104% |
| C(#Cc1ccccc1)CN1CCCCC1 | 107% |
| COc1cccc(NC(=O)CN(CCc2ccccc2)S(=O)(=O)c2ccc(Cl)cc2)c1 | 52% |
| O=C(c1ccc2c(c1)OCO2)c1cn(Cc2ccc(Cl)cc2)c2ccc(F)cc2c1=O | 55% (active) |
| CCOC(=O)c1ccc(-n2c(CCC(=O)O)ccc2-c2ccccc2)cc1O | 43% (active) |
| COc1cccc(CNC(=O)c2c3c(nc4ccccc24)C(=O)N(C2CCCCC2)C3)c1 | 46% (active) |
| Cc1ccc2nc(Cl)c3cc(C(=O)N4CCCCC4)sc3c2c1 | -8% (active) |
| COc1ccc(C2(CNC(=O)C(=O)Nc3cccc(C(F)(F)F)c3)CCCC2)cc1OC | 102% |
| COc1cc(NC(=O)c2cc(-c3cccc(Cl)c3)on2)c(OC)cc1Cl | 61% |
| Cc1cc(NC(=O)N2CC=C(c3c[nH]c4ccccc34)CC2)ccc1Br | 81% |
| CCCCNC(=O)c1cc(-c2ccc(Cl)c(Cl)c2)on1 | 45% (active) |
| Fc1ccc(Nc2c(-c3ccco3)nc3ccccn23)cc1 | 53% |
| CSCCC(NS(=O)(=O)c1ccc2c(c1)oc(=O)n2C)C(=O)NCc1ccc(Cl)cc1 (centres undefined) | 92% |
| O=C(Nc1c(-c2ccccc2)nc2ccccn12)c1ccc(Br)cc1 | 31% (active) |
| Cc1cccc(CNC(=O)Cn2ccc3cc(S(=O)(=O)N4CCCC4)ccc32)c1 | 73% |
| O=C(c1ccc2c(Cl)c3c(nc2c1)CCCC3)N1CCN(c2ccccc2F)CC1 | -3% (active) |
| Cc1ccc2oc(C(=O)Nc3ccc(S(=O)(=O)N(C)Cc4ccccc4)cc3)cc(=O)c2c1 | 50% |
| C=CCn1c(SCc2cccnc2)nnc1-c1ccncc1 | 88% |
| COc1ccccc1CNS(=O)(=O)c1ccc(-c2cc(C(F)(F)F)on2)s1 | 102% |

| SMILES | survival |
| --- | --- |
| O=c1c(=O)n(-c2cccc(Cl)c2)ccn1Cc1cccc(F)c1 | 66% |
| Cc1cccc(Cn2nnc3c(=O)[nH]c(C4CCN(C(=O)c5ccc(F)cc5)CC4)nc32)c1 | 28% (active) |
| Cc1cccc(OCC(=O)Nc2nonc2-c2ccc(Br)cc2)c1C | 68% |
| COc1cc(NC(=O)c2cc3cc4ccc(C)cc4nc3o2)cc(OC)c1OC | 89% |
| CCCCNC(=O)CCCn1c(=O)c2ccccc2n(Cc2cccc(Cl)c2)c1=O | 100% |
| Cc1csc2nc(-c3cccc(NC(=O)c4ccccc4F)c3)cn12 | 126% |
| CC1=C(C(=O)Nc2ccc(Cl)cc2)C(c2cccs2)n2nc(SCc3cccc(C)c3)nc2N1 (centres undefined) | 88% |
| Cc1ccc(NC(=O)CCS(=O)(=O)c2cccc3nsnc23)c(C)c1 | 61% |
| CCc1ccccc1NC(=O)CSc1nc2c(c(=O)[nH]1)CN(Cc1ccccc1OC)CC2 | 75% |
| CCS(=O)(=O)c1ncc(N(Cc2ccco2)Cc2sccc2C)c(C(=O)Nc2ccc(C)cc2C)n1 | 53% (active) |
| CN(C(=O)c1c[nH]c2ccc(S(=O)(=O)Nc3cccc(C(F)(F)F)c3)cc2c1=O)C1CCCCC1 | 72% |
| COc1c(C)cc(NS(=O)(=O)c2ccc3c(c2)OCCO3)cc1C | 72% |
| O=c1cc(-c2ccccc2)nc(SCc2nc(-c3ccc(Cl)cc3)no2)[nH]1 | 69% |
| COc1ccc(OCC2CNC(=O)O2)cc1 (centres undefined) | 61% |
| O=C(CCSCc1ccccc1Cl)N1CCN(c2ccc(F)cc2)CC1 | 66% |
| C=C(C)Cn1c(SCC(=O)c2ccc(Br)cc2)nc2sc3c(c2c1=O)CCCC3 | 50% |
| O=C(Nc1ccc(Br)cc1)c1cc2nc(-c3ccccc3)cc(-c3ccccc3)n2n1 | 65% |
| COc1ccc(-c2cc(C(F)(F)F)nc(SCC(=O)NC(C)c3ccccc3)n2)cc1 (centres undefined) | 60% |
| Fc1ccc(CNc2ccc(N3CCCC3)cc2)cc1 | 97% |
| CCn1c(=O)cc(SCC(=O)NCc2cccc(Cl)c2)c2ccccc21 | 38% (active) |
| Cc1ccc(CSc2nc(N)cc(N)n2)cc1 | 114% |
| COc1ccc(NC(=O)c2c(C)oc3ccc(O)c(CN4CCCC(C)C4)c23)cc1 (centres undefined) | 87% |
| Cc1ccc(C)c(Cn2c(C3CC(=O)N(c4ccccc4C)C3)nc3ccccc32)c1 (centres undefined) | 80% |
| Cc1ccc(CS(=O)(=O)c2ncc(Cl)c(C(=O)Nc3nnc(C(C)C)s3)n2)cc1 | 54% |

— PubChem BioAssay AID463173 (ICCB-Longwood Screening Facility, Harvard Medical School, 2010)
